Holding throughout (assay): yeast three-hybrid, YBZ-1, SC-Leu-His + 0.5 mM 3-AT, 4 days
Conditions in all cases: tags: N-Gal4 AD-HA kept; label: inside an RPR1-promoter hybrid RNA with tandem MS2 sites; ssRNA

One assay addresses PUM1 PUF domain R5-AVR (Homo sapiens, UniProt Q14671 828-1176, C1007A;R1008V;Q1011R). The gist of the method:
(§1)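 Sequencing with Illumina followed PCR amplification of the repeat regions from transformants grown four days on SC-Leu (input) or SC-Leu-His + 0.5 mM 3-AT (selection). The transformants were strain YBZ-1 with a LexA–MS2 coat fusion and a HIS3 reporter, carrying Pumilio-1 PUF domain libraries and matching RNA elements. The interaction score is the log change in variant frequency from input to selection, computed in log2 with a pseudocount of 1 for absent variants.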

The target in another assay is PUM1 PUF domain R5-SRQ (Homo sapiens, UniProt Q14671 828-1176, C1007S). The gist of the method:
as §1

The next assay concerns the target PUM1 PUF domain R5-WWW (Homo sapiens, UniProt Q14671 828-1176, C1007W;R1008W;Q1011W). A digest of the protocol:
as §1

A further assay deals with PUM1 PUF domain R5-KRC (Homo sapiens, UniProt Q14671 828-1176, C1007K;Q1011C). The gist of the method:
as §1

The target in the next assay is PUM1 PUF domain R5-KHC (Homo sapiens, UniProt Q14671 828-1176, C1007K;R1008H;Q1011C). A digest of the protocol: as §1
For another assay, the target named is T1, PUM1 PUF domain R6-VYE (Homo sapiens, UniProt Q14671 828-1176, N1043V;Q1047E).
T1 sequence: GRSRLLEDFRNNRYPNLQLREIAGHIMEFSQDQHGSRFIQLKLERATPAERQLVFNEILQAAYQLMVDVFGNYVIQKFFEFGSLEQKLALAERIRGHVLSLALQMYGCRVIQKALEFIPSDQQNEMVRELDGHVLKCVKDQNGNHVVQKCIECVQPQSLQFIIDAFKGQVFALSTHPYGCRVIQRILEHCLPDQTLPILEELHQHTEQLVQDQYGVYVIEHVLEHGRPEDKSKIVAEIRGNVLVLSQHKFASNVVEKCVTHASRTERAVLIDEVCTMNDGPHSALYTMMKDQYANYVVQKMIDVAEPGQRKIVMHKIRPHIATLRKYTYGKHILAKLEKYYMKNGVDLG
A digest of the protocol: as §1

The target of another assay is PUM1 PUF domain R3-EFE (Homo sapiens, UniProt Q14671 828-1176, C935E;R936F;Q939E). The gist of the method:
as §1

The next assay has as its target PUM1 PUF domain R3-RTL (Homo sapiens, UniProt Q14671 828-1176, C935R;R936T;Q939L). The gist of the method: as §1
The target in a further assay is PUM1 PUF domain R3-KPS (Homo sapiens, UniProt Q14671 828-1176, C935K;R936P;Q939S). The gist of the method:
as §1

A further assay addresses PUM1 PUF domain R7-LYG (Homo sapiens, UniProt Q14671 828-1176, S1079L;N1080Y;E1083G). The gist of the method: as §1

PUM1 PUF domain R5-KRC, sequence (Q14671 828-1176 C1007K/Q1011C): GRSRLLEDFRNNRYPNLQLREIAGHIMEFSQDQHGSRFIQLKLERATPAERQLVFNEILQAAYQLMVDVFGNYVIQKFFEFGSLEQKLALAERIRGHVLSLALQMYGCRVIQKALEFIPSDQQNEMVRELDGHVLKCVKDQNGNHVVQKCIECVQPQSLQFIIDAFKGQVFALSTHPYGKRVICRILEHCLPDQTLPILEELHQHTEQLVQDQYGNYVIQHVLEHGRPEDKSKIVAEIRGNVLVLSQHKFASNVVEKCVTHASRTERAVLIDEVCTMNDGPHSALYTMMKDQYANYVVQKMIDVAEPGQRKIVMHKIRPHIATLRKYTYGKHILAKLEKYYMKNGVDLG

Regarding “GGCUAGAACUAGUGGAUCCCCCGGCGCCCGGCGGCUCGAGCCCGGGUAAGUGUGAAUAGUCUGCAUGCCGCCGGGCGCCAUGCCUGCAGGUCGACUCUAGAAAACAUG”, the binding signal in the assay with PUM1 PUF domain R5-AVR was 0.2 log2 enrichment (interaction score); with PUM1 PUF domain R5-SRQ, 3.6 log2 enrichment (interaction score); with PUM1 PUF domain R5-WWW, 3.25 log2 enrichment (interaction score); in the assay with PUM1 PUF domain R5-KRC, 1.03 log2 enrichment (interaction score).

For “GGCUAGAACUAGUGGAUCCCCCGGCGCCCGGCGGCUCGAGCCCGGGUAAGUGUUAAUAGUCUGCAUGCCGCCGGGCGCCAUGCCUGCAGGUCGACUCUAGAAAACAUG”, the values for the binding signal with PUM1 PUF domain R5-KHC and in the assay with PUM1 PUF domain R5-KRC were 6.52 log2 enrichment (interaction score) and 3.89 log2 enrichment (interaction score), respectively.

In the case of “GGCUAGAACUAGUGGAUCCCCCGGCGCCCGGCGGCUCGAGCCCGGGUAAGUGUCAAUAGUCUGCAUGCCGCCGGGCGCCAUGCCUGCAGGUCGACUCUAGAAAACAUG”, the binding signal with PUM1 PUF domain R5-AVR was 4.64 log2 enrichment (interaction score); with PUM1 PUF domain R5-KRC it was 3.63 log2 enrichment (interaction score).

Take “GGCUAGAACUAGUGGAUCCCCCGGCGCCCGGCGGCUCGAGCCCGGGUAAGUGAAAAUAGUCUGCAUGCCGCCGGGCGCCAUGCCUGCAGGUCGACUCUAGAAAACAUG”: the binding signal in the assay with PUM1 PUF domain R6-VYE is 7.22 log2 enrichment (interaction score).

For the sequence “GGCUAGAACUAGUGGAUCCCCCGGCGCCCGGCGGCUCGAGCCCGGGUAAGUGUAAUUAGUCUGCAUGCCGCCGGGCGCCAUGCCUGCAGGUCGACUCUAGAAAACAUG”, the values for the binding signal in the assay with PUM1 PUF domain R3-EFE, with PUM1 PUF domain R3-RTL and with PUM1 PUF domain R3-KPS were 3.56 log2 enrichment (interaction score), 2.61 log2 enrichment (interaction score) and 3.86 log2 enrichment (interaction score), respectively.

For “GGCUAGAACUAGUGGAUCCCCCGGCGCCCGGCGGCUCGAGCCCGGGUAAGUCUAAAUAGUCUGCAUGCCGCCGGGCGCCAUGCCUGCAGGUCGACUCUAGAAAACAUG”, in the assay with PUM1 PUF domain R7-LYG, the binding signal was 2.93 log2 enrichment (interaction score).

Source of the values: article PMC8384837, “Expanding the binding specificity for RNA recognition by a PUF domain”.
